From PubChem BioAssay
This is a sample that favours compounds with a hit; in the whole collection about 6.8% have one here.
Pf Dd2 inh: P. falciparum Dd2 growth inhibition. SYBR Green, 72 h; stronger effect = lower value. activity change, % at 10 µM. 94,000 compounds, 2.3% hits. AID 1159554; in the data active = activity change below about -80%; inconclusive = no clear call, values can overlap the other calls
C diff growth: C. difficile growth inhibition | AID 1259249 | growth activity, negative = inhibition, % at 16 µg/mL (by protocol) | Clostridium difficile clinical isolate growth, OD600, 24 h; stronger effect = lower value | 86,000 compounds, 0.25% hits;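 active = mean growth activity at or below -80% and every replicate also at or below -80%; inconclusive = mean at or below -80% but some replicate above -80%; inactive = mean growth activity above -80%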;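 also: 0% = DMSO wells and -100% = levofloxacin 16 µg/mL wells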
T cruzi growth: T. cruzi proliferation inhibition. AID 624255. 77,000 compounds, 5.9% hits. inhibition, % at 8.34 µM. T. cruzi beta-gal in NIH3T3, GalScreen luminescence, 90 h;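 active = mean inhibition above about 93%, with at least 55% of replicates each passing it, limit read from the data, passing the limit was not always enough; inconclusive = only one of those two conditions holds; inactive = neither condition holds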
Starred values were filed as active, the others as inactive; ? = inconclusive; . = not tested or not shown.

SMILES	Pf Dd2 inh	C diff growth	T cruzi growth
C[C@H]1CN([C@@H](C)CO)S(=O)(=O)c2ccc(C3=CCCCC3)cc2O[C@H]1CN(C)Cc1cncnc1	-5	5	78
Cc1ccc(S(=O)(=O)N(C)C[C@@H]2OCCCC[C@@H](C)Oc3ccc(NC(=O)Nc4ccc5c(c4)OCO5)cc3C(=O)N([C@@H](C)CO)C[C@H]2C)cc1	-74	.	.
C[C@H](O)C#Cc1cnc2c(c1)C(=O)N([C@H](C)CO)C[C@H](C)[C@H](CN(C)C(=O)Nc1ccc(C(F)(F)F)cc1)O2	-7	-3	.
COc1ccc(CN2CC3(CN(C(=O)Cc4ccccc4)C3)c3c([nH]c4cc(OC)ccc34)[C@H]2CO)cc1	-89*	-3	.
COc1ccc2c3c([nH]c2c1)[C@H](CO)N(C(=O)Cc1ccccc1)CC31CN(C(=O)Cc2ccccc2)C1	-83*	1	.
COc1ccccc1C#Cc1ccc([C@H]2[C@@H](C#N)N(C(=O)C3CCCC3)[C@H]2CO)cc1	-97*	48	.
Cc1ccc(S(=O)(=O)N(C)C[C@H]2OCCCC[C@@H](C)Oc3ccc(NC(=O)NC(C)C)cc3C(=O)N([C@@H](C)CO)C[C@H]2C)cc1	-56	-12	12
COc1ccccc1CNC(=O)C[C@@H]1C[C@H]2c3cc(NC(=O)C4CCOCC4)ccc3O[C@H]2[C@@H](CO)O1	26	2	12
Cc1noc(C)c1S(=O)(=O)N(C)C[C@H]1OCCCC[C@@H](C)Oc2ccc(NC(=O)Nc3ccccc3)cc2C(=O)N([C@@H](C)CO)C[C@@H]1C	-79	-8	.
CCCC(=O)N1CCC2(CC1)CN(C(=O)Nc1c(C)noc1C)[C@@H](CO)c1c2c2ccc(OC)cc2n1C	-23	-1	.
COc1ccc(S(=O)(=O)N(C)C[C@H]2OCCCC[C@@H](C)Oc3ccc(NC(=O)Nc4ccc5c(c4)OCO5)cc3C(=O)N([C@@H](C)CO)C[C@H]2C)cc1	-85*	-3	89
N#C[C@@H]1[C@H](c2ccccc2-c2cccc(F)c2)[C@H](CO)N1C(=O)C1CC1	-83*	-1	.
COCC(=O)Nc1ccc2c(c1)OC[C@@H](C)N(C(=O)c1ccncc1)C[C@H](C)[C@H](OC)CN(C)C2=O	-14	.	-9
CCC(=O)N1CC[C@@H]2[C@H]1c1cc(-c3cccc(F)c3)ccc1N(C)[C@H]2CO	-2	-9	62
C[C@@H]1CCCCO[C@H](CN(C)C(=O)C2CCCCC2)[C@H](C)CN([C@H](C)CO)C(=O)c2cc(NC(=O)NC3CCCCC3)ccc2O1	-60	6	-31
CN1c2ccc(-c3cccc(C#N)c3)cc2[C@H]2[C@H](CCN2S(=O)(=O)c2ccccc2)[C@@H]1CO	-19	5	94
C[C@@H]1CN([C@@H](C)CO)C(=O)c2cccc(NC(=O)Nc3ccc4c(c3)OCO4)c2O[C@@H]1CN(C)Cc1ccc(C(=O)Nc2ccccc2N)cc1	-93*	.	95
CCC(=O)N1CCCCN2[C@@H](CO)[C@@H](c3ccc(C#CCOC)cc3)[C@@H]2C1	6	-2	31
CCCC#Cc1ccc([C@@H]2[C@H](C#N)N(S(=O)(=O)c3cccc(F)c3)[C@H]2CO)cc1	-75	3	87
CCCNC(=O)C[C@@H]1CC[C@H]2[C@@H](COc3ccc(NC(=O)c4ccc(Cl)cc4)cc3C(=O)N2C)O1	-7	0	-7
CCC(=O)N1[C@H](CO)[C@@H](c2ccccc2)C12CN(Cc1cc(F)ccc1F)C2	-37	11	.
C[C@H]1CCCCO[C@H](CN(C)C(=O)Nc2ccc(C(F)(F)F)cc2)[C@@H](C)CN([C@@H](C)CO)C(=O)c2cc(NC(=O)c3ccccc3)ccc2O1	-87*	-10	86
CCNC(=O)C[C@@H]1CC[C@H]2[C@H](COc3ccc(NC(=O)c4ccccc4Cl)cc3C(=O)N2C)O1	5	-6	20
CCN1[C@H](C(=O)NCCCN(C)C)[C@@H](CO)[C@@H]2Cn3c(ccc(C4=CCCC4)c3=O)[C@@H]21	25	5	.
C[C@H]1CN([C@@H](C)CO)S(=O)(=O)c2ccc(C#Cc3ccc(F)cc3)cc2O[C@@H]1CN(C)C(=O)NC1CCCCC1	-27	-6	80
SMILES	Pf Dd2 inh	C diff growth	T cruzi growth
Cc1noc(C)c1NC(=O)Nc1ccc2c(c1)C(=O)N([C@H](C)CO)C[C@@H](C)[C@H](CN(C)C(=O)Nc1ccc(C(F)(F)F)cc1)OCCCC[C@H](C)O2	-84*	3	40
C[C@@H]1CN([C@H](C)CO)C(=O)c2cc(NC(=O)Nc3ccc4c(c3)OCO4)ccc2O[C@@H](C)CCCCO[C@H]1CN(C)Cc1ccc(Cl)c(Cl)c1	-89*	12	96
COc1ccccc1-c1ccc2c(c1)[C@H]1[C@H](CCN1C(=O)C1CCCC1)[C@@H](CO)N2	-79	-2	.
C[C@H](CO)N1C[C@H](C)[C@@H](CN(C)C(=O)Nc2ccc(C(F)(F)F)cc2)Oc2c(NC(=O)CCCCCC(=O)Nc3ccccc3N)cccc2C1=O	-84*	8	.
Cc1ccc(S(=O)(=O)N(C)C[C@@H]2Oc3ccc(NC(=O)CCCCCC(=O)Nc4ccccc4N)cc3CC(=O)N([C@@H](C)CO)C[C@@H]2C)cc1	-88*	-5	50
C[C@@H]1CN([C@@H](C)CO)C(=O)c2cc(NC(=O)Nc3ccccc3)ccc2O[C@@H](C)CCCCO[C@@H]1CN(C)Cc1ccc(C(F)(F)F)cc1	-82*	0	83
Cc1noc(C)c1S(=O)(=O)Nc1ccc2c(c1)C(=O)N([C@@H](C)CO)C[C@H](C)[C@@H](CN(C)S(=O)(=O)c1ccc(Cl)cc1)OCCCC[C@@H](C)O2	-84*	12	78
C[C@@H]1CN([C@@H](C)CO)C(=O)c2cccc(NC(=O)c3nc4ccccc4s3)c2O[C@H]1CN(C)C(=O)Nc1cccc2ccccc12	-94*	.	47
C[C@@H]1CCCCO[C@@H](CN(C)S(=O)(=O)c2cccs2)[C@@H](C)CN([C@@H](C)CO)C(=O)c2cc(NS(=O)(=O)c3ccccc3)ccc2O1	-46	-1	43
O=C(C[C@H]1CC[C@@H]2[C@H](COC[C@@H](O)CN2Cc2ccc(F)cc2)O1)NCc1ccncn1	6	1	-4
Cc1noc(C)c1S(=O)(=O)N(C)C[C@H]1Oc2ccc(NC(=O)Nc3ccc(C(F)(F)F)cc3)cc2CC(=O)N([C@H](C)CO)C[C@H]1C	6	9	-3
CO[C@@H](CN(C)C(=O)Nc1ccc(F)cc1)[C@@H](C)CN(Cc1ccccc1Cl)[C@H](C)CO	-35	.	7
Cc1ccccc1S(=O)(=O)N1CC[C@@H]2[C@@H](CO)Nc3ccc(-c4cccc(C#N)c4)cc3[C@@H]21	-62	-6	33
C[C@@H]1CN([C@H](C)CO)C(=O)c2cc(NC(=O)Nc3ccc(F)cc3)ccc2O[C@@H](C)CCCCO[C@H]1CN(C)C(=O)Nc1ccccc1	-7	.	48
COc1ccc(NC(=O)N(C)C[C@H]2OCCCC[C@@H](C)Oc3ccc(N(C)C)cc3C(=O)N([C@H](C)CO)C[C@H]2C)cc1	8	-1	26
O=C(NCC[C@@H]1CC[C@@H](NC(=O)C2CCCC2)[C@@H](CO)O1)c1cc(Cl)cc(Cl)c1	-9	7	.
O=C(C[C@H]1CC[C@@H]2[C@H](COC[C@H](O)CN2Cc2ccc3c(c2)OCO3)O1)Nc1ccccc1	-2	-4	50
